Values joined by “and” are separate entries in the source; they are usually repeats but may differ in a detail not shown here. Identical values can stand only once. Hit rate of the full screen: of about 5,500 compounds, about 2,000 (36%) were called active. Roughly 18% stayed inconclusive and do not appear here. Cut-off read from the data, not from the text of the source: active = normalized growth mostly below about 0.91 (no sharp cut-off); inconclusive = no clear call, values can overlap the other calls; inactive = mostly above about 0.92. Some of the results follow.
Test: chemical genetic growth profiling, strain panel (AID 1159580);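 note: tested at 20 µM; growth read once vehicle control cultures reached saturation at 30 °C; 1 = growth at the plate median or of vehicle wells; lower values mean less growth of the strain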
Details: S. cerevisiae deletion strains, growth OD

Measured: normalized growth

COc1ccc2[nH]cc(CCN)c2c1
inactive: locus YAL013W, strain DEP1, hits give low values 0.982 | locus YAL021C, strain ccr4, hits give low values 1.04 | locus YAL026C, strain drs2, hits give low values 0.987 | locus YAL030W, strain snc1, hits give low values 0.995 | locus YAL040C, strain CLN3, hits give low values 0.967 | locus YBL061C, strain skt5, hits give low values 0.989 | locus YBR009C, strain hhf1, hits give low values 1.02 | locus YBR021W, strain FUR4, hits give low values 0.985 | locus YBR023C, strain chs3, hits give low values 1 | locus YBR171W, strain sec66, hits give low values 0.993 | locus YBR229C, strain ROT2, hits give low values 0.95 | locus YBR231C, strain swc5, hits give low values 0.986 | locus YBR279W, strain paf1, hits give low values 0.995 | locus YCL011C, strain gbp2, hits give low values 1.01 | locus YCL016C, strain dcc1, hits give low values 1.02 | locus YCL029C, strain bik1, hits give low values 0.998 | locus YCL061C, strain MRC1 (second series), hits give low values 1 | locus YCL061C, strain MRC1, hits give low values 0.998 | locus YCL069W, strain vba3, hits give low values 0.992 | locus YCR088W, strain abp1, hits give low values 0.99 | locus YDL005C, strain med2, hits give low values 1.02 | locus YDL035C, strain GPR1, hits give low values 0.985 | locus YDL040C, strain nat1, hits give low values 0.991 | locus YDL074C, strain BRE1, hits give low values 0.999 | locus YDL101C, strain DUN1, hits give low values 0.989 | locus YDL134C, strain PPH21, hits give low values 0.973 | locus YDL185W, strain tfp1, hits give low values 0.97 | locus YDL192W, strain arf1, hits give low values 0.989 | locus YDR001C, strain nth1, hits give low values 0.989 | locus YDR069C, strain doa4, hits give low values 0.971 | locus YDR101C, strain arx1, hits give low values 0.998 | locus YDR137W, strain rgp1, hits give low values 1.01 | locus YDR150W, strain NUM1, hits give low values 0.963 and 0.992 | locus YDR159W, strain sac3, hits give low values 0.933 | locus YDR162C, strain NBP2, hits give low values 0.945 | locus YDR195W, strain ref2 0.951 | locus YDR297W, strain sur2, hits give low values 0.989 | locus YDR318W, strain mcm21, hits give low values 0.995 | locus YDR334W, strain swr1, hits give low values 0.982 | locus YDR335W, strain msn5, hits give low values 0.995 | locus YDR363W, strain ESC2, hits give low values 0.978 | locus YDR388W, hits give low values 0.986 | locus YDR392W, strain spt3, hits give low values 0.951 | locus YDR502C, strain sam2, hits give low values 0.995 | locus YEL003W, strain gim4, hits give low values 0.986 | locus YEL037C, strain rad23, hits give low values 0.988 | locus YEL061C, strain CIN8 (second series), hits give low values 0.989 | locus YEL061C, strain CIN8, hits give low values 0.977 | locus YER002W, strain NOP16, hits give low values 1.01 | locus YER015W, strain faa2, hits give low values 1 | locus YER016W, strain bim1, hits give low values 0.991 | locus YER110C, hits give low values 0.964 | locus YER111C, strain swi4, hits give low values 1 | locus YER155C, strain BEM2 (second series), hits give low values 0.978 | locus YER155C, strain BEM2, hits give low values 0.993 | locus YER167W, strain BCK2, hits give low values 0.987 | locus YFR010W, strain ubp6, hits give low values 0.979 | locus YGL078C, strain dbp3, hits give low values 0.984 | locus YGL086W, strain mad1, hits give low values 0.966 | locus YGL167C, strain pmr1, hits give low values 0.994 | locus YGL173C, strain kem1, hits give low values 0.997 | locus YGL227W, strain vid30, hits give low values 0.983 | locus YGL240W, strain doc1, hits give low values 0.986 | locus YGL248W, strain PDE1, hits give low values 0.981 | locus YGL253W, strain hxk2, hits give low values 0.974 | locus YGR078C, strain PAC10, hits give low values 0.999 | locus YGR135W, strain pre9, hits give low values 0.989 | locus YGR229C, strain SMI1, hits give low values 1.02 | locus YGR252W, strain gcn5, hits give low values 0.843 | locus YHR013C, strain ard1, hits give low values 0.973 | locus YHR027C, strain rpn1, hits give low values 1 | locus YHR030C, strain SLT2, hits give low values 0.985 | locus YHR079C, strain IRE1 (second series), hits give low values 0.992 | locus YHR094C, strain hxt1, hits give low values 0.984 | locus YHR129C, strain ARP1, hits give low values 0.996 | locus YHR142W, strain chs7, hits give low values 1 | locus YHR200W, strain rpn10, hits give low values 0.991 | locus YIL066C, strain RNR3, hits give low values 0.99 | locus YIL073C, strain SPO22, hits give low values 0.938 | locus YIL125W, strain kgd1, hits give low values 0.975 | locus YIR030C, strain dcg1, hits give low values 0.976 | locus YJL092W, strain hpr5, hits give low values 0.999 | locus YJL095W, strain BCK1 (second series), hits give low values 0.992 | locus YJL095W, strain BCK1, hits give low values 1.04 | locus YJL115W, strain asf1, hits give low values 0.99 | locus YJL129C, strain trk1, hits give low values 0.995 | locus YJL134W, strain LCB3, hits give low values 0.988 | locus YJL154C, strain vps35, hits give low values 0.981 | locus YJL164C, strain tpk1, hits give low values 1.02 | locus YJL166W, strain qcr8, hits give low values 1.01 | locus YJL168C, strain set2, hits give low values 0.999 | locus YJL187C, strain SWE1 (second series), hits give low values 0.993 | locus YJL187C, strain SWE1, hits give low values 1.01
